A selection: hits, their analogues and other compounds. The true share with any hit is near 19%.
SARS PLP yeast: SARS-CoV PLP inhibition in yeast. 330,000 compounds, 0.19% hits. Potency, µM (doses to about 32.9 µM), inactives show top-dose activity, positive = growth rescue, most hits filed as activators. S. cerevisiae expressing SARS-CoV PLpro, growth rescue; calls by dose curve; note: potency is the fitted concentration of half-maximal effect; 0% is about no effect; nearly all actives have a fitted effect of over 55% in size
AMA1-RON2 inh: AMA1-RON2 (P. falciparum) interaction inhibition; AlphaScreen AMA1-biotinylated RON2 peptide binding; Potency, µM (top dose mostly 58.2 µM), without a hit: top-dose activity change, negative = inhibition, actives largely listed as inhibitors; 360,000 compounds, 0.2% hits; AID 720542;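 note: potency is the fitted concentration of half-maximal effect; 0% = vehicle wells and -100% = peptide control; nearly all actives have a fitted effect of over 45% in size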
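AMA1 (3D7) with his tag at 25 nM final met compounds first, then biotinylated RON2 peptide at 25 nM; detection used donor plus acceptor beads, 10 µg/mL apiece, read by AlphaScreen after 30 min at room temperature.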
Pf growth 96h: P. falciparum growth inhibition at 96 hours. 320,000 compounds, 6.9% hits. P. falciparum luciferase reporter growth, 96 h. Potency, µM (highest dose often 28.7 µM), without a hit: at the highest dose activity change, negative = inhibition, usual class: inhibitors; note: potency is the fitted concentration of half-maximal effect; % is set by controls: 0 for no effect and ±100 for the full control effect
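Readout is luminescence from an integrated firefly luciferase in P. falciparum. Red cells, 2% hematocrit and 0.05% parasitemia final, were cultured with compound through two parasite generations (96 hours) at 37 C, 5% CO2.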
Shiga toxin inh: inhibitors of Shiga toxin in Vero cells. Vero cells, Shiga toxin protein synthesis inhibition reporter. inhibition, % at 38.7 µM. 290,000 compounds, 9.2% hits. AID 2315; in the data active = inhibition mostly above about 28%, no sharp cut-off; inactive = mostly below about 43%; note: 0% is about no effect
Pf growth 48h: P. falciparum growth inhibition at 48 hours (one generation); P. falciparum luciferase growth in erythrocytes, 48 h; Potency, µM (top dose mostly 28.7 µM), for inactives: top-dose activity change, negative = inhibition, actives largely listed as inhibitors; 310,000 compounds, 5.9% hits; note: potency is the fitted concentration of half-maximal effect; % is set by controls: 0 for no effect and ±100 for the full control effect
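Luminescence readout; reporter = integrated firefly luciferase in P. falciparum. RBC culture at 2% hematocrit, 0.1% parasitemia final, 37 C/5% CO2; decreased signal taken as growth inhibition.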
Cycloheximide cs: affects cycloheximide protein synthesis inhibition readout, counter-screen. cell reporter, cycloheximide protein synthesis inhibition counterscreen. max response, %. 300,000 compounds, 12% hits. AID 2314; in the data active = max response mostly above about 13%, no sharp cut-off; inactive = mostly below about 14%; note: read at 38.3 µM for the half of the compounds with a filed dose; 0% is about no effect
* = called active by the depositor; [ ] = another dose, or the depositor's remark. Unless noted, calls come from the whole dose curve; as a rule, active = well fitted curve in the direction sought with a large enough effect; inconclusive = small, poorly fitted or top-dose-only effect, or another doubt; inactive = no such curve, though single readings can be large; an effect the other way counts as inactive or inconclusive.

Screening CC1=NN(c2ccccc2)C(c2ccco2)C1 (stereo not drawn) returned AMA1-RON2 inh 0%.
Cc1cc(Nc2ccc(Br)cc2)n2nc(C)nc2n1 was read as SARS PLP yeast 4%, AMA1-RON2 inh 12%, Pf growth 96h inconclusive, Shiga toxin inh -7, Pf growth 48h 2.3µM* and Cycloheximide cs -2.
Screening O=C(CCNS(=O)(=O)c1ccccc1)N1CCN(C(c2ccccc2)c2ccccc2)CC1 returned SARS PLP yeast -4%, Pf growth 96h 5.9µM*, Shiga toxin inh -6, Pf growth 48h inconclusive and Cycloheximide cs -3.
COC(=O)C(CC(=O)c1ccccc1)CC(=O)c1ccccc1 was read as SARS PLP yeast -1%, AMA1-RON2 inh 5%, Pf growth 96h 34%, Shiga toxin inh 43*, Pf growth 48h 33% and Cycloheximide cs 17*.
Screening COc1ccc(CCNC(=O)c2nn(C)cc2Cl)cc1 returned SARS PLP yeast -6%, AMA1-RON2 inh 18%, Pf growth 96h -30%, Shiga toxin inh 76*, Pf growth 48h 31% and Cycloheximide cs 27*.
For CCCCN1C(=O)NC(=O)C2(Cc3c(nc4ccccn4c3=O)N3CCc4ccccc4C32)C1=O (stereo not drawn) the results were SARS PLP yeast 6%, AMA1-RON2 inh 9%, Pf growth 96h -57%, Shiga toxin inh 50, Pf growth 48h inconclusive and Cycloheximide cs -1.
O=C(CCc1ccc(O)c(O)c1)NNC(=S)Nc1ccc(Br)cc1Cl was read as SARS PLP yeast 1%, AMA1-RON2 inh 99%, Pf growth 96h 9%, Shiga toxin inh -13, Pf growth 48h 6% and Cycloheximide cs -2.
`CC(=O)N1CCN(S(=O)(=O)c2cccc(C(=O)NCCC3=CCCCC3)c2)CC1` gave SARS PLP yeast 5%, AMA1-RON2 inh 23%, Pf growth 96h 8.3µM* and Pf growth 48h 12%.
`Cc1cc(C)c(S(=O)(=O)NNC(=O)C2CCN(Cc3ccccc3)CC2)c(C)c1` gave SARS PLP yeast -3%, AMA1-RON2 inh 16%, Pf growth 96h 39%, Shiga toxin inh -10, Pf growth 48h 0% and Cycloheximide cs -3.
`COc1cc(NC(=O)CSc2nncn2C)c(C)cc1[N+](=O)[O-]` gave SARS PLP yeast 2%, AMA1-RON2 inh 0%, Pf growth 96h 1%, Shiga toxin inh 17, Pf growth 48h 7% and Cycloheximide cs 10.
Cc1c(-c2cccc(Cl)c2)nc2ccccc2c1C(=O)NC1CC1 was read as SARS PLP yeast 0%, AMA1-RON2 inh 9%, Pf growth 96h 10µM*, Shiga toxin inh -3, Pf growth 48h -24% and Cycloheximide cs -5.
Screening CCOc1ccccc1OCCOc1cccc(C(F)(F)F)c1 returned SARS PLP yeast -3%, AMA1-RON2 inh 132%, Pf growth 96h 94%, Shiga toxin inh -18, Pf growth 48h 44% and Cycloheximide cs -2.
For CC1COCC(C)N1C(=O)c1cccnc1 (stereo not drawn) the results were AMA1-RON2 inh 9%.
Screening Cc1cc(C(=O)Nc2ccc(Nc3ccccc3)cc2)ccc1[N+](=O)[O-] returned SARS PLP yeast 13%, AMA1-RON2 inh inconclusive, Pf growth 96h 12µM*, Pf growth 48h -26% and Cycloheximide cs 20*.
For COc1ccc(C[C@H]2CN3C(=NC[C@@H]3Cc3ccc(O)cc3)N2C[C@H](C)NC(=O)c2ccc(C)c(Br)c2)cc1 the results were SARS PLP yeast 1%, AMA1-RON2 inh 2%, Pf growth 96h 0.83µM*, Shiga toxin inh -5, Pf growth 48h 1.5µM* and Cycloheximide cs -5.
For Cn1c(N)c(S(=O)(=O)NCc2ccccc2)c(=O)n(C)c1=O the results were AMA1-RON2 inh 13%.
For O=C1NC2(CCCCCC2)C(=O)N1Cc1ccccc1Cl the results were SARS PLP yeast -3%, AMA1-RON2 inh 26%, Pf growth 96h 3%, Shiga toxin inh -7, Pf growth 48h 5% and Cycloheximide cs 1.
Screening CCOC(=O)N1CCC(Nc2cc(C)nc3c(-c4ccccc4OC)c(C)nn23)CC1 returned SARS PLP yeast -3%, AMA1-RON2 inh 0%, Pf growth 96h 2%, Shiga toxin inh -4, Pf growth 48h 9.3µM* and Cycloheximide cs -2.
Screening COc1ccc2c(c1)cc1c(=O)n(CC(=O)NCCCN3CCOCC3)nc(C)n12 returned SARS PLP yeast -1%, AMA1-RON2 inh 6%, Pf growth 96h 70%, Shiga toxin inh -2, Pf growth 48h 19% and Cycloheximide cs -4.
COc1cccc(-c2noc(Cn3nc(C)c([N+](=O)[O-])c3C)n2)c1 was read as SARS PLP yeast inconclusive, AMA1-RON2 inh -20%, Pf growth 96h -12%, Shiga toxin inh -8, Pf growth 48h inconclusive and Cycloheximide cs -1.
O=C(CSc1n[nH]c(=O)n1C1CC1)Nc1ccc(F)c([N+](=O)[O-])c1 was read as SARS PLP yeast 3%, AMA1-RON2 inh 35%, Pf growth 96h 0% and Pf growth 48h -18%.
`O=C1NC(Cc2c[nH]c3ccccc23)C(=O)N1CCOc1ccccc1` (stereo not drawn) gave SARS PLP yeast 0%, AMA1-RON2 inh 0%, Pf growth 96h inconclusive, Shiga toxin inh -2, Pf growth 48h -6% and Cycloheximide cs -2.
Screening CCOc1ccc(NC(=O)NNC(=O)COc2ccc3ccccc3c2)cc1 returned SARS PLP yeast 3%, AMA1-RON2 inh 49%, Pf growth 96h 2.6µM*, Shiga toxin inh -11, Pf growth 48h -1% and Cycloheximide cs -3.
Screening Cn1c(SCC(=O)NC2CCCc3ccccc32)nnc1C1CC1 (stereo not drawn) returned SARS PLP yeast -6%, AMA1-RON2 inh 23%, Pf growth 96h 14% and Pf growth 48h inconclusive.
COCCC(=O)N1CCC(Oc2ccc(C(=O)N3CCCC(COC)C3)cc2)CC1 (stereo not drawn) was read as SARS PLP yeast -8%, AMA1-RON2 inh 10%, Pf growth 96h 59%, Shiga toxin inh 5, Pf growth 48h 0% and Cycloheximide cs 1.
For COc1ccccc1OCCn1cc(/C=C(\C#N)C(=O)NCc2ccco2)c2ccccc21 the results were SARS PLP yeast 14%, AMA1-RON2 inh -14%, Pf growth 96h -19%, Shiga toxin inh -6, Pf growth 48h inconclusive and Cycloheximide cs 3.
NC(=O)c1ccc(NC(=O)CCc2nc3ccccc3s2)cc1 was read as SARS PLP yeast 3%, AMA1-RON2 inh 4%, Pf growth 96h -2%, Shiga toxin inh 17, Pf growth 48h -13% and Cycloheximide cs 12*.
`CCc1cccc2c(C(=O)CN3C(=O)NC(C)(c4cccc5ccccc45)C3=O)c[nH]c12` (stereo not drawn) gave SARS PLP yeast 1%, AMA1-RON2 inh -6%, Pf growth 96h 10µM*, Shiga toxin inh 1, Pf growth 48h inconclusive and Cycloheximide cs 7.
